Measurements published in PubChem BioAssay (NCATS).
Values joined by “and” are separate entries in the source; they are usually repeats but may differ in a detail not shown here. Identical values can stand only once. Results filed as inconclusive are left out. A call without a number means that no potency is given here. Where a structure was tested more than once in an assay, its records may differ in their call. Active and inactive are the calls of the source. Unless noted, calls come from the whole dose curve; as a rule, active = well fitted curve in the direction sought with a large enough effect; inconclusive = small, poorly fitted or top-dose-only effect, or another doubt; inactive = no such curve, though single readings can be large; an effect the other way counts as inactive or inconclusive.

Assays:
[1] = qHTS for Inhibitors of Plasmodium falciparum (DD2) proliferation (AID 504314); note: potency is the fitted concentration of half-maximal effect;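 for activity, negative = inhibition: parasite DNA measured by SYBR Green fluorescence after red cell lysis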; conditions: P. falciparum Dd2 in erythrocytes, SYBR Green growth, 72 h; series mostly up to 6.11 µM
Method in brief: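 Infected RBCs, 0.3% parasitemia, 2.5% Hct; compound 72 h, 37C/5% CO2; lyse + SYBR Green I, RT overnight, dark; read ex485/em535; normalize to DMSO and artemisinin 0.29 uM.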

[2] = qHTS for Inhibitors of Plasmodium falciparum (GB4) proliferation (AID 504315); note: nearly all actives have a fitted effect of over 50% in size; note: potency is the fitted concentration of half-maximal effect; conditions: P. falciparum GB4 in erythrocytes, SYBR Green DNA, 72 h; series mostly up to 6.7 µM
Method in brief: (§1)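 Erythrocytes infected with P. falciparum line (0.3% parasitemia, 2.5% hematocrit final) incubated with compounds 72 h at 37 °C, 5% CO2; SYBR Green lysis buffer added, fluorescence read next day. Normalized to 0.29 uM artemisinin and DMSO.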

[3] = qHTS for Inhibitors of Plasmodium falciparum (7G8) proliferation (AID 504316); note: nearly all actives have a fitted effect of over 65% in size; note: potency is the fitted concentration of half-maximal effect; conditions: P. falciparum 7G8 in erythrocytes, SYBR Green DNA, 72 h; series mostly up to 6.7 µM
Method in brief: as §1

[4] = qHTS for Inhibitors of Plasmodium falciparum (HB3) proliferation (AID 504318); note: nearly all actives have a fitted effect of over 60% in size; note: potency is the fitted concentration of half-maximal effect; conditions: P. falciparum HB3 in erythrocytes, SYBR Green DNA, 72 h; series mostly up to 7.21 µM
Method in brief: as §1

[5] = qHTS for Inhibitors of Plasmodium falciparum (CP250) proliferation (AID 504320); note: potency is the fitted concentration of half-maximal effect; conditions: P. falciparum CP250 in erythrocytes, SYBR Green DNA, 72 h; series mostly up to 6.7 µM
Method in brief: as §1

[6] = target: Atrial natriuretic peptide receptor 1 (Homo sapiens) (UniProt P16066); experiment: Natriuretic polypeptide receptor (hNpr1) antagonism - Pilot CMLD screen (AID 1347052; calls by dose curve;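 note: HEK293 cells with hNpr1 stimulated by hNppA peptide at 0.1 nM; cGMP level read as GloSensor luciferase luminescence after agonist stimulation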); conditions: HEK293 hNpr1 GloSensor cGMP luminescence, ANP-stimulated; series mostly up to 9.22 µM
Atrial natriuretic peptide receptor 1 (Homo sapiens), sequence (P16066 whole entry, looked up): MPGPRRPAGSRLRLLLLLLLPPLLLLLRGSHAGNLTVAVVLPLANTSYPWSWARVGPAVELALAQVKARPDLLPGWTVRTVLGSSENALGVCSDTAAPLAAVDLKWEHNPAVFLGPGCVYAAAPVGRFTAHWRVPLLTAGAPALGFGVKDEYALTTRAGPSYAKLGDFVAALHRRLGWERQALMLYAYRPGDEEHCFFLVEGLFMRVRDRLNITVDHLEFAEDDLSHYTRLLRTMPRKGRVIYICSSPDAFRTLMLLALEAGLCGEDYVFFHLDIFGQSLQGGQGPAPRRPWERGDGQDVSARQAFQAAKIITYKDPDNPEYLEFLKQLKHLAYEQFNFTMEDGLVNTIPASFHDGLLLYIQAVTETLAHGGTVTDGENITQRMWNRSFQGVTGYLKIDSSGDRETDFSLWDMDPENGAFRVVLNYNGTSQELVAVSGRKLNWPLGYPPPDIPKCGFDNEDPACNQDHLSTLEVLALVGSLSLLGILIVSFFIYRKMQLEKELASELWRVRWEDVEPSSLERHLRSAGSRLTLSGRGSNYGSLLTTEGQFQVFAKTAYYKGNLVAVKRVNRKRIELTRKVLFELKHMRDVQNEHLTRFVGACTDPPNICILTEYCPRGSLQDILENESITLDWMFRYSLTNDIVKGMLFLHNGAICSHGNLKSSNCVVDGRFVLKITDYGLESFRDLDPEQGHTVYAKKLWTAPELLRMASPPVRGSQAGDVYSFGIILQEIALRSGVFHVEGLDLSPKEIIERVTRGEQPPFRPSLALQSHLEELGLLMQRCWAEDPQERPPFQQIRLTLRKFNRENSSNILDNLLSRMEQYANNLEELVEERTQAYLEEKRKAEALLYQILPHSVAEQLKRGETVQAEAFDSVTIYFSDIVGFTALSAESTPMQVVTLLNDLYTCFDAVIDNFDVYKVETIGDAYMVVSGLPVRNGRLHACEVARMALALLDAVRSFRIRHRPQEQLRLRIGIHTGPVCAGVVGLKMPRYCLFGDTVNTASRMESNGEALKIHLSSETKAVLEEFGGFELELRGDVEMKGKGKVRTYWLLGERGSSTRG

Which Potency [1] does the source give for `C=CCN1C(=O)[C@]2(OCCC=C[C@H]2C)c2ccccc21` here?
Its Potency is “inactive”.

And the Potency [2]?
Its Potency is “inactive”.

What about the Potency [3] of the same compound?
Its Potency is “inactive”.

What about the Potency [4] of the same compound?
The Potency was “inactive”.

And the Potency [5]?
Its Potency is “inactive”.

What about the Potency [6] of the same compound?
Its Potency is “inactive”.

Which Potency [1] does the source give for `FC(F)(F)c1cc(NC(=S)NC(c2ccccc2)c2ccccc2)cc(C(F)(F)F)c1` here?
The Potency was 1.34 µM (active) and inactive.

What about the Potency [2] of the same compound?
The Potency was 1.51 µM (active) and inactive.

What about the Potency [3] of the same compound?
The Potency was 536 nM (active) and inactive.

And the Potency [4]?
The Potency was 757 nM (active) and inactive.

What about the Potency [5] of the same compound?
The Potency was 1.2 µM (active) and inactive.

What about the Potency [6] of the same compound?
The Potency was “inactive”.

For `COCCN1C(=O)NC(c2cccc(C(F)(F)F)c2)C(C(=O)OC)=C1C` (stereo not given), which Potency [1] is on record?
Its Potency is “inactive”.

What about the Potency [2] of the same compound?
The Potency was “inactive”.

And the Potency [3]?
The Potency was “inactive”.

What about the Potency [4] of the same compound?
Its Potency is “inactive”.

And the Potency [5]?
Its Potency is “inactive”.

What about the Potency [6] of the same compound?
The Potency was “inactive”.

Which Potency [1] does the source give for `C=C(CCN1C=C(C(=O)OCC)C(c2ccccc2)NC1=O)OC` (stereo not given) here?
The Potency was “inactive”.

And the Potency [2]?
The Potency was “inactive”.

And the Potency [3]?
The Potency was “inactive”.

What about the Potency [4] of the same compound?
The Potency was “inactive”.

What about the Potency [5] of the same compound?
Its Potency is “inactive”.

What about the Potency [6] of the same compound?
The Potency was “inactive”.

For `C=C(CCN1C=C(C(C)=O)C(c2ccccc2)NC1=O)c1ccc(OC)cc1` (stereo not given), which Potency [1] is on record?
The Potency was “inactive”.

And the Potency [2]?
Its Potency is “inactive”.

What about the Potency [3] of the same compound?
Its Potency is “inactive”.

What about the Potency [4] of the same compound?
Its Potency is “inactive”.

What about the Potency [5] of the same compound?
The Potency was “inactive”.

What about the Potency [6] of the same compound?
The Potency was “inactive”.

Which Potency [1] does the source give for `CCN1C(=O)NC(CCc2ccccc2)C(C(C)=O)=C1C` (stereo not given) here?
Its Potency is “inactive”.

And the Potency [2]?
The Potency was “inactive”.

What about the Potency [3] of the same compound?
Its Potency is “inactive”.

What about the Potency [4] of the same compound?
Its Potency is “inactive”.

What about the Potency [5] of the same compound?
The Potency was “inactive”.

What about the Potency [6] of the same compound?
The Potency was “inactive”.

Which results are given for `CCN1C(=O)N(C)C(c2ccccc2)C(C(=O)OC)=C1C` (stereo not given)?
Potency [1]: inactive; Potency [2]: inactive; Potency [3]: inactive; Potency [4]: inactive; Potency [5]: inactive; Potency [6]: inactive

With `C=CCOC(=O)C(C(=O)CC)[C@@H](NC(=O)OC)c1ccc(F)cc1` (stereo not given in full) as the compound, how does the Potency [1] read?
The Potency was “inactive”.

What about the Potency [2] of the same compound?
Its Potency is “inactive”.

What about the Potency [3] of the same compound?
The Potency was “inactive”.

What about the Potency [4] of the same compound?
Its Potency is “inactive”.

What about the Potency [5] of the same compound?
The Potency was “inactive”.

And the Potency [6]?
The Potency was “inactive”.

Which Potency [1] does the source give for `COC(=O)N[C@H](C(C(=O)OC)=C(C)NCc1ccccc1)c1ccc(Cl)cc1` here?
Its Potency is “inactive”.

And the Potency [2]?
The Potency was “inactive”.

What about the Potency [3] of the same compound?
The Potency was “inactive”.

What about the Potency [4] of the same compound?
The Potency was “inactive”.

What about the Potency [5] of the same compound?
Its Potency is “inactive”.

And the Potency [6]?
Its Potency is “inactive”.

For `CC(=O)OC[C@H]1O[C@H](C#Cc2ccccc2)C=C[C@H]1O`, which Potency [1] is on record?
Its Potency is “inactive”.

What about the Potency [2] of the same compound?
Its Potency is “inactive”.

And the Potency [3]?
Its Potency is “inactive”.

What about the Potency [4] of the same compound?
The Potency was “inactive”.

What about the Potency [5] of the same compound?
Its Potency is “inactive”.

What about the Potency [6] of the same compound?
Its Potency is “inactive”.

What does the source list for `COc1ccc(-c2nc3c(c4c2C[C@H](c2ccccc2)OC4)CN(S(=O)(=O)c2ccc(Cl)c4nonc24)CC3)c(C)c1`?
Potency [1]: inactive; Potency [2]: inactive; Potency [3]: inactive; Potency [4]: inactive; Potency [5]: inactive; Potency [6]: inactive

For `C=CCCCN1C=C(C(C)=O)C(c2ccccc2)NC1=O` (stereo not given), which Potency [1] is on record?
The Potency was “inactive”.

And the Potency [2]?
The Potency was “inactive”.

What about the Potency [3] of the same compound?
Its Potency is “inactive”.

And the Potency [4]?
The Potency was “inactive”.

What about the Potency [5] of the same compound?
Its Potency is “inactive”.

What about the Potency [6] of the same compound?
The Potency was “inactive”.

For `COC[C@H]1O[C@@H](c2c(OC)cc(OC)cc2OC)[C@H](OC)[C@@H](OC)[C@H]1OC`, which Potency [1] is on record?
The Potency was “inactive”.

What about the Potency [2] of the same compound?
The Potency was “inactive”.

And the Potency [3]?
The Potency was “inactive”.

And the Potency [4]?
The Potency was “inactive”.

And the Potency [5]?
Its Potency is “inactive”.

What about the Potency [6] of the same compound?
Its Potency is “inactive”.

Which Potency [1] does the source give for `CCCCc1nc2c(c3c1C[C@H](C)OC3)CN(S(=O)(=O)c1ccc(C)cc1)CC2` here?
The Potency was “inactive”.

And the Potency [2]?
The Potency was “inactive”.

And the Potency [3]?
The Potency was “inactive”.

What about the Potency [4] of the same compound?
The Potency was “inactive”.

What about the Potency [5] of the same compound?
Its Potency is “inactive”.

And the Potency [6]?
The Potency was “inactive”.

Which Potency [1] does the source give for `COc1cc(C(NC(=O)C(F)(F)F)c2cc3ccccc3o2)cc(OC)c1OC` (stereo not given) here?
The Potency was “inactive”.

What about the Potency [2] of the same compound?
The Potency was “inactive”.

And the Potency [3]?
Its Potency is “inactive”.

And the Potency [4]?
The Potency was “inactive”.

And the Potency [5]?
Its Potency is “inactive”.

What about the Potency [6] of the same compound?
Its Potency is “inactive”.

With `CCCCc1cc2c(cn1)=C(OC(=O)C1CCCC1)C(C)(OC(=O)CC)C(=O)C=2` (stereo not given) as the compound, how does the activity, negative = inhibition [1] read?
Its activity, negative = inhibition is 0.367% [at 1.12 µM] (inactive).

What about the Potency [2] of the same compound?
Its Potency is 1.9 µM (active).

What about the Potency [3] of the same compound?
Its Potency is 1.51 µM (active) and 1.69 µM (active).

And the Potency [4]?
Its Potency is “inactive”.

And the Potency [5]?
Its Potency is “inactive”.

And the Potency [6]?
Its Potency is “inactive”.

Which Potency [1] does the source give for `COc1ccc2c(c1)C(NC(=O)C(F)(F)F)CC21CCCCC1` (stereo not given) here?
The Potency was “inactive”.

And the Potency [2]?
Its Potency is “inactive”.

And the Potency [3]?
Its Potency is “inactive”.

And the Potency [4]?
Its Potency is “inactive”.

And the Potency [5]?
Its Potency is “inactive”.

What about the Potency [6] of the same compound?
Its Potency is “inactive”.

With `O=C1NC[C@H](c2ccccc2)N1` as the compound, how does the Potency [1] read?
The Potency was “inactive”.

What about the Potency [2] of the same compound?
The Potency was “inactive”.

What about the Potency [3] of the same compound?
The Potency was “inactive”.

And the Potency [4]?
Its Potency is “inactive”.

What about the Potency [5] of the same compound?
The Potency was “inactive”.

And the Potency [6]?
The Potency was “inactive”.

What does the source list for `COC(=O)CC=C[C@@H](C)[C@H](OC)c1ccccc1Br`?
Potency [1]: inactive and 1.5 µM (active); Potency [2]: inactive and 1.51 µM (active); Potency [3]: inactive and 1.9 µM (active); Potency [4]: inactive and 1.9 µM (active); Potency [5]: inactive and 1.35 µM (active); Potency [6]: inactive

For `COc1cc2c(cc1OC)C1OC(c3ccsc3)(C2)Oc2cc(C)oc(=O)c21` (stereo not given), which Potency [1] is on record?
Its Potency is “inactive”.

And the Potency [2]?
Its Potency is “inactive”.

What about the Potency [3] of the same compound?
Its Potency is “inactive”.

And the Potency [4]?
The Potency was “inactive”.

And the Potency [5]?
The Potency was “inactive”.

What about the Potency [6] of the same compound?
Its Potency is “inactive”.

Which Potency [1] does the source give for `C=CCN1C(=O)CC[C@@]23C1=NC(C(=O)OC)=C(C(=O)OC)[C@@H]2N(C)c1ccccc13` here?
Its Potency is “inactive”.

And the Potency [2]?
Its Potency is “inactive”.

What about the Potency [3] of the same compound?
Its Potency is “inactive”.

And the Potency [4]?
The Potency was “inactive”.

What about the Potency [5] of the same compound?
The Potency was “inactive”.

And the Potency [6]?
Its Potency is “inactive”.

With `CCOC(=O)NN=C1C[C@@H](O)[C@@H](O)[C@@H]2[C@H]3C(=O)N(c4ccc(F)cc4F)C(=O)[C@@H]3CC[C@H]12` as the compound, how does the Potency [1] read?
Its Potency is “inactive”.

And the Potency [2]?
Its Potency is “inactive”.

What about the Potency [3] of the same compound?
Its Potency is “inactive”.

What about the Potency [4] of the same compound?
The Potency was “inactive”.

And the Potency [5]?
Its Potency is “inactive”.

What about the Potency [6] of the same compound?
Its Potency is “inactive”.

For `Cc1cc2c(c(=O)o1)[C@H]1O[C@](c3ccsc3)(Cc3cc(C#N)ccc31)O2`, which Potency [1] is on record?
Its Potency is “inactive”.

What about the Potency [2] of the same compound?
The Potency was “inactive”.

What about the Potency [3] of the same compound?
The Potency was “inactive”.

What about the Potency [4] of the same compound?
Its Potency is “inactive”.

And the Potency [5]?
Its Potency is “inactive”.

What about the Potency [6] of the same compound?
Its Potency is “inactive”.

What does the source list for `Cc1ccc([S+](=O)([O-])N(c2ccccc2)[S+](=O)([O-])C(F)(F)F)cc1`?
Potency [1]: inactive; Potency [2]: inactive; Potency [3]: inactive; Potency [4]: inactive; Potency [5]: inactive; Potency [6]: inactive

With `COC1=CC2C(=O)C(C1=O)C1c3ccccc3CC21` (stereo not given) as the compound, how does the Potency [1] read?
The Potency was “inactive”.

And the Potency [2]?
Its Potency is “inactive”.

And the Potency [3]?
The Potency was “inactive”.

And the Potency [4]?
The Potency was “inactive”.

And the Potency [5]?
Its Potency is “inactive”.

And the Potency [6]?
Its Potency is “inactive”.
